# Results taken from paper PMC8384837, “Expanding the binding specificity for RNA recognition by a PUF domain”.
# Changes are numbered by the printed parent chain.
# What was measured:
# Assay in all cases: yeast three-hybrid, YBZ-1, SC-Leu-His + 0.5 mM 3-AT, 4 days
# Details in all cases: tags: N-Gal4 AD-HA kept; label: inside an RPR1-promoter hybrid RNA with tandem MS2 sites; ssRNA
# PUM1 PUF domain R4-MNR = PUM1 PUF domain R4-MNR (Homo sapiens, UniProt Q14671 828-1176, N971M;H972N;Q975R)
# Method in brief: (§1)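 Each repeat of the Pumilio-1 PUF domain was randomized at its three base-contacting residues, and these libraries were co-expressed from a centromeric plasmid with matching RNA elements in strain YBZ-1. After four days on SC-Leu (input) or SC-Leu-His + 0.5 mM 3-AT (selection), the repeat regions were PCR-amplified and Illumina-sequenced. The interaction score compares variant frequency between input and selection as a log change, computed in log2 with a pseudocount of 1 for absent variants.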
# PUM1 PUF domain R4-PYE = PUM1 PUF domain R4-PYE (Homo sapiens, UniProt Q14671 828-1176, N971P;H972Y;Q975E)
# Method in brief: as §1
# PUM1 PUF domain R7-VER = PUM1 PUF domain R7-VER (Homo sapiens, UniProt Q14671 828-1176, S1079V;N1080E;E1083R)
# Method in brief: as §1
# PUM1 PUF domain R3-MRA = PUM1 PUF domain R3-MRA (Homo sapiens, UniProt Q14671 828-1176, C935M;Q939A)
# Method in brief: as §1
# PUM1 PUF domain R1-RRV = PUM1 PUF domain R1-RRV (Homo sapiens, UniProt Q14671 828-1176, S863R;Q867V)
# Method in brief: as §1
# PUM1 PUF domain R8-CWR = PUM1 PUF domain R8-CWR (Homo sapiens, UniProt Q14671 828-1176, N1122C;Y1123W;Q1126R)
# Method in brief: as §1
# PUM1 PUF domain R8-KYV = PUM1 PUF domain R8-KYV (Homo sapiens, UniProt Q14671 828-1176, N1122K;Q1126V)
# Method in brief: as §1
# PUM1 PUF domain R8-KYA = PUM1 PUF domain R8-KYA (Homo sapiens, UniProt Q14671 828-1176, N1122K;Q1126A)
# Method in brief: as §1
# PUM1 PUF domain R8-KWR = PUM1 PUF domain R8-KWR (Homo sapiens, UniProt Q14671 828-1176, N1122K;Y1123W;Q1126R)
# Method in brief: as §1
# PUM1 PUF domain R8-EWR = PUM1 PUF domain R8-EWR (Homo sapiens, UniProt Q14671 828-1176, N1122E;Y1123W;Q1126R)
# Method in brief: as §1
# PUM1 PUF domain R5-RAP = PUM1 PUF domain R5-RAP (Homo sapiens, UniProt Q14671 828-1176, C1007R;R1008A;Q1011P)
# Method in brief: as §1
# PUM1 PUF domain R5-SGK = PUM1 PUF domain R5-SGK (Homo sapiens, UniProt Q14671 828-1176, C1007S;R1008G;Q1011K)
# Method in brief: as §1
# PUM1 PUF domain R5-KSR = PUM1 PUF domain R5-KSR (Homo sapiens, UniProt Q14671 828-1176, C1007K;R1008S;Q1011R)
# Method in brief: as §1
# PUM1 PUF domain R6-KYR = biological target: T1, PUM1 PUF domain R6-KYR (Homo sapiens, UniProt Q14671 828-1176, N1043K;Q1047R)
# T1 sequence: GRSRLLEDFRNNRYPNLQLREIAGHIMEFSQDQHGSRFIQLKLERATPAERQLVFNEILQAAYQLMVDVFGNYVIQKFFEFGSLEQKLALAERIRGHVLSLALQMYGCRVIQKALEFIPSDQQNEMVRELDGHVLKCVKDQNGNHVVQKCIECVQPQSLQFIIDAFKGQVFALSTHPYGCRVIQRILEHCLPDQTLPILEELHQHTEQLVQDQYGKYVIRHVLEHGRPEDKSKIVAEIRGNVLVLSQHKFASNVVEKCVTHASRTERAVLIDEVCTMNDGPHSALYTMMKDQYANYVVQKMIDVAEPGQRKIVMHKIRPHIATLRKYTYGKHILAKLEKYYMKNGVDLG
# Method in brief: as §1
# PUM1 PUF domain R3-VNV = PUM1 PUF domain R3-VNV (Homo sapiens, UniProt Q14671 828-1176, C935V;R936N;Q939V)
# Method in brief: as §1
# PUM1 PUF domain R5-LYE = PUM1 PUF domain R5-LYE (Homo sapiens, UniProt Q14671 828-1176, C1007L;R1008Y;Q1011E)
# Method in brief: as §1
# PUM1 PUF domain R6-GWM = biological target: T2, PUM1 PUF domain R6-GWM (Homo sapiens, UniProt Q14671 828-1176, N1043G;Y1044W;Q1047M)
# T2 sequence: T1 sequence with K216G, Y217W, R220M
# Method in brief: as §1
# PUM1 PUF domain R2-SWW = PUM1 PUF domain R2-SWW (Homo sapiens, UniProt Q14671 828-1176, N899S;Y900W;Q903W)
# Method in brief: as §1
# PUM1 PUF domain R5-DWH = PUM1 PUF domain R5-DWH (Homo sapiens, UniProt Q14671 828-1176, C1007D;R1008W;Q1011H)
# Method in brief: as §1
# PUM1 PUF domain R5-RKV = PUM1 PUF domain R5-RKV (Homo sapiens, UniProt Q14671 828-1176, C1007R;R1008K;Q1011V)
# Method in brief: as §1
sequence,measurement,setting,value
GGCUAGAACUAGUGGAUCCCCCGGCGCCCGGCGGCUCGAGCCCGGGUAAGUGUAUAUAGUCUGCAUGCCGCCGGGCGCCAUGCCUGCAGGUCGACUCUAGAAAACAUG,binding signal,PUM1 PUF domain R4-MNR,4.01 log2 enrichment (interaction score)
same,binding signal,PUM1 PUF domain R4-PYE,4.08 log2 enrichment (interaction score)
GGCUAGAACUAGUGGAUCCCCCGGCGCCCGGCGGCUCGAGCCCGGGUAAGUUUAAAUAGUCUGCAUGCCGCCGGGCGCCAUGCCUGCAGGUCGACUCUAGAAAACAUG,binding signal,PUM1 PUF domain R7-VER,3.22 log2 enrichment (interaction score)
GGCUAGAACUAGUGGAUCCCCCGGCGCCCGGCGGCUCGAGCCCGGGUAAGUGUAAGUAGUCUGCAUGCCGCCGGGCGCCAUGCCUGCAGGUCGACUCUAGAAAACAUG,binding signal,PUM1 PUF domain R3-MRA,5.2 log2 enrichment (interaction score)
GGCUAGAACUAGUGGAUCCCCCGGCGCCCGGCGGCUCGAGCCCGGGUAAGUGUAAAUGGUCUGCAUGCCGCCGGGCGCCAUGCCUGCAGGUCGACUCUAGAAAACAUG,binding signal,PUM1 PUF domain R1-RRV,1.17 log2 enrichment (interaction score)
GGCUAGAACUAGUGGAUCCCCCGGCGCCCGGCGGCUCGAGCCCGGGUAAGGGUAAAUAGUCUGCAUGCCGCCGGGCGCCAUGCCUGCAGGUCGACUCUAGAAAACAUG,binding signal,PUM1 PUF domain R8-CWR,2.72 log2 enrichment (interaction score)
same,binding signal,PUM1 PUF domain R8-KYV,3.44 log2 enrichment (interaction score)
GGCUAGAACUAGUGGAUCCCCCGGCGCCCGGCGGCUCGAGCCCGGGUAAGCGUAAAUAGUCUGCAUGCCGCCGGGCGCCAUGCCUGCAGGUCGACUCUAGAAAACAUG,binding signal,PUM1 PUF domain R8-KYA,3.04 log2 enrichment (interaction score)
same,binding signal,PUM1 PUF domain R8-CWR,4.31 log2 enrichment (interaction score)
same,binding signal,PUM1 PUF domain R8-KWR,6.68 log2 enrichment (interaction score)
same,binding signal,PUM1 PUF domain R8-KYV,2.16 log2 enrichment (interaction score)
same,binding signal,PUM1 PUF domain R8-EWR,2.45 log2 enrichment (interaction score)
GGCUAGAACUAGUGGAUCCCCCGGCGCCCGGCGGCUCGAGCCCGGGUAAGUGUAAUUAGUCUGCAUGCCGCCGGGCGCCAUGCCUGCAGGUCGACUCUAGAAAACAUG,binding signal,PUM1 PUF domain R3-MRA,2.68 log2 enrichment (interaction score)
GGCUAGAACUAGUGGAUCCCCCGGCGCCCGGCGGCUCGAGCCCGGGUAAGUGUAAAUCGUCUGCAUGCCGCCGGGCGCCAUGCCUGCAGGUCGACUCUAGAAAACAUG,binding signal,PUM1 PUF domain R1-RRV,3.63 log2 enrichment (interaction score)
GGCUAGAACUAGUGGAUCCCCCGGCGCCCGGCGGCUCGAGCCCGGGUAAGUGUUAAUAGUCUGCAUGCCGCCGGGCGCCAUGCCUGCAGGUCGACUCUAGAAAACAUG,binding signal,PUM1 PUF domain R5-RAP,0.85 log2 enrichment (interaction score)
same,binding signal,PUM1 PUF domain R5-SGK,2.15 log2 enrichment (interaction score)
same,binding signal,PUM1 PUF domain R5-KSR,2.77 log2 enrichment (interaction score)
GGCUAGAACUAGUGGAUCCCCCGGCGCCCGGCGGCUCGAGCCCGGGUAAGUGUAAAUAGUCUGCAUGCCGCCGGGCGCCAUGCCUGCAGGUCGACUCUAGAAAACAUG,binding signal,PUM1 PUF domain R6-KYR,5.19 log2 enrichment (interaction score)
same,binding signal,PUM1 PUF domain R3-VNV,3.12 log2 enrichment (interaction score)
same,binding signal,PUM1 PUF domain R8-CWR,4.45 log2 enrichment (interaction score)
same,binding signal,PUM1 PUF domain R8-KWR,5.93 log2 enrichment (interaction score)
same,binding signal,PUM1 PUF domain R8-KYV,2.77 log2 enrichment (interaction score)
same,binding signal,PUM1 PUF domain R5-LYE,3.07 log2 enrichment (interaction score)
same,binding signal,PUM1 PUF domain R8-EWR,1.16 log2 enrichment (interaction score)
same,binding signal,PUM1 PUF domain R6-GWM,2.52 log2 enrichment (interaction score)
GGCUAGAACUAGUGGAUCCCCCGGCGCCCGGCGGCUCGAGCCCGGGUAAGUGUACAUAGUCUGCAUGCCGCCGGGCGCCAUGCCUGCAGGUCGACUCUAGAAAACAUG,binding signal,PUM1 PUF domain R4-MNR,3.28 log2 enrichment (interaction score)
same,binding signal,PUM1 PUF domain R4-PYE,0.65 log2 enrichment (interaction score)
GGCUAGAACUAGUGGAUCCCCCGGCGCCCGGCGGCUCGAGCCCGGGUAAGUGUAAAUUGUCUGCAUGCCGCCGGGCGCCAUGCCUGCAGGUCGACUCUAGAAAACAUG,binding signal,PUM1 PUF domain R1-RRV,3.36 log2 enrichment (interaction score)
GGCUAGAACUAGUGGAUCCCCCGGCGCCCGGCGGCUCGAGCCCGGGUAAGUGUAAAAAGUCUGCAUGCCGCCGGGCGCCAUGCCUGCAGGUCGACUCUAGAAAACAUG,binding signal,PUM1 PUF domain R2-SWW,3.5 log2 enrichment (interaction score)
GGCUAGAACUAGUGGAUCCCCCGGCGCCCGGCGGCUCGAGCCCGGGUAAGUGUGAAUAGUCUGCAUGCCGCCGGGCGCCAUGCCUGCAGGUCGACUCUAGAAAACAUG,binding signal,PUM1 PUF domain R5-DWH,4.75 log2 enrichment (interaction score)
GGCUAGAACUAGUGGAUCCCCCGGCGCCCGGCGGCUCGAGCCCGGGUAAGUGUCAAUAGUCUGCAUGCCGCCGGGCGCCAUGCCUGCAGGUCGACUCUAGAAAACAUG,binding signal,PUM1 PUF domain R5-RAP,4.21 log2 enrichment (interaction score)
same,binding signal,PUM1 PUF domain R5-RKV,2.43 log2 enrichment (interaction score)
same,binding signal,PUM1 PUF domain R5-SGK,0.9 log2 enrichment (interaction score)
same,binding signal,PUM1 PUF domain R5-KSR,4.35 log2 enrichment (interaction score)
